Test results reported in PubChem BioAssay AID449762 (Southern Research Specialized Biocontainment Screening …, 2010).
The whole screen tested about 330,000 compounds, of which about 1,900 (0.58%) were called active. Roughly 4% stayed inconclusive and do not appear here. The list is a sample of the results. Measured potencies and affinities stand elsewhere. Unmarked numbers belong to inactive results. No stated cut-off is given here; in the data, inconclusive means inhibition above about 70% without an active follow-up result; inactive means below that.

Experiment: M. tuberculosis growth inhibition, HTS (AID 449762);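 further: bacterial growth assessed after seven days of incubation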
Conditions: M. tuberculosis H37Rv growth inhibition, 7H9 media; at 25 µM; stronger effect = higher value

First: O=C1CN(C(=O)CSc2ccc(-c3ccc(F)cc3)nn2)c2ccccc2N1
Second: COc1ccc(-c2cc(C(=O)N/N=C/c3cccnc3)c3ccccc3n2)cc1
The inhibition of the first is higher: -6.46% for the first, -8.58% for the second.

Going from `Cc1ccnc(N=Cc2nc(-c3ccccc3Br)oc2O)c1` to `COc1ccccc1/C=N/Nc1cc(C)nc2ccc(C)cc12`, the inhibition falls from 2.41% to -11.1%.

Compared with `Cc1nc(CCNC(=O)c2cc(COc3ccc(F)cc3Cl)on2)sc1C`, `Cc1ccc(OCC(=O)NC(C)c2ccc(Cl)c(Cl)c2)c([N+](=O)[O-])n1` (stereo unspecified) is lower in inhibition: 12.2% for the first, -3.43% for the second.

Going from `COc1ccc(-c2nc3c(c(=O)[nH]c(=O)n3Cc3ccccc3)n2CCO)cc1` to `CCCOc1ccc(-c2nc3c(c(=O)[nH]c(=O)n3Cc3ccccc3)n2CCO)cc1OCC`, the inhibition rises from -6.32% to -0.79%.

Compared with `CC(C)c1nc2ccc(Br)cn2c1NC1CCCC1`, `Cc1cc2cc(CNC(=S)NC3CCCCC3)ccc2[nH]1` is higher in inhibition: -4.28% for the first, 4.14% for the second.

Going from `CC(Sc1nnc(N)s1)C(=O)NNC(=O)c1cccc(Cl)c1` (stereo unspecified) to `CCn1c(C)nc2cc(C(=O)NNC(=O)Nc3cccc(Cl)c3)ccc21`, the inhibition rises from 0.75% to 2.59%.

First: CC1(C)C=Cc2c(ccc3c2OC[C@@H](c2ccc(O)cc2O)C3)O1
Second: CC1(C)C=Cc2c(ccc3c2OC[C@H](c2ccc(O)cc2O)C3)O1
The inhibition of the first is lower: 4.54% for the first, 9.89% for the second.

Going from `COc1cccc(C(=O)NC(=S)N2c3ccccc3CC2C)c1OC` (stereo unspecified) to `CC1Cc2ccccc2N1C(=S)NC1CCCC1` (stereo unspecified), the inhibition rises from -5.31% to -1.79%.

Compared with `O=C(Nc1ccccc1N1CCCCC1)c1cccc(Cl)c1`, `O=C(Nc1ccccc1Cl)c1ccc(Cl)cc1Cl` is higher in inhibition: 8.39% for the first, 64.5% for the second.

Going from `CCC(C)c1ccc(S(=O)(=O)N2CCN(CC(O)CN3CCOCC3)CC2)cc1` (stereo unspecified) to `Cc1ccc(S(=O)(=O)N2CCN(C(=O)CCc3c[nH]c4ccccc34)CC2)cc1`, the inhibition rises from -16.5% to -4.25%.

Compared with `CCCOc1ccc(-c2cn3ccccc3n2)cc1[N+](=O)[O-]`, `COc1ccc(-c2nn(-c3ccccc3)cc2CNC(=O)c2cccc([N+](=O)[O-])c2)cc1` is higher in inhibition: 2.24% for the first, 8.99% for the second.

First: COc1ccc2c(c1)C(=O)/C(=C/C=C/c1ccccc1)CC2
Second: COc1ccc2c(c1)CC/C(=C/c1cc(OC)c(OC)c(OC)c1)C2=O
The inhibition of the first is lower: 6.15% for the first, 50% for the second.

Going from `CC1CCCN(CCCNC(=O)c2ccc(NC(=O)C3=CSCCO3)cc2)C1` (stereo unspecified) to `O=C(Nc1ccc(C(=O)NCCCN2CCN(c3ccccc3)CC2)cc1)C1=CSCCO1`, the inhibition rises from -0.6% to 4.06%.

Compared with `CC(=O)Nc1ccc(NC(=O)CCCSc2nc3ccccc3s2)cc1`, `COc1ccccc1NC(=O)CSc1nc2ccccc2c(=O)n1C` is lower in inhibition: 0.37% for the first, 0.03% for the second.

First: COCC(C)n1c(-c2ccc3c(c2)NC(=O)CO3)csc1=Nc1ccc(OC(F)F)cc1 (stereo unspecified)
Second: COCCN=c1scc(-c2ccc3c(c2)NC(=O)CO3)n1/N=C(\C)c1ccc(O)cc1
The inhibition of the first is lower: 5.17% for the first, 6.92% for the second.

Going from `CC(=O)N1CCN(S(=O)(=O)c2cccc(C(=O)NC3CCCC3)c2)CC1` to `CCn1c(C)c(C)c2cc(C(=O)NC3CCCCCC3)ccc21`, the inhibition rises from -8.08% to 0.46%.

Going from `O=C(Nc1ccccc1C1CC1)c1cccs1` to `CC(C)CCNC(=O)Cc1csc(-c2ccccc2)n1`, the inhibition falls from -3.36% to -12%.

Compared with `CCc1cccc2c(C(=O)CN3C(=O)NC4(CCCCCC4)C3=O)c[nH]c12`, `COc1ccc(CC(=O)N2CCC3(CC2)NCCc2[nH]cnc23)cc1` is higher in inhibition: -3.22% for the first, 2.98% for the second.

First: CN(Cc1cn(C)nc1-c1ccc(Oc2ccccc2)cc1)CC1COCCO1 (stereo unspecified)
Second: CC(C)Oc1cccc(OCCN2C(=O)c3ccccc3C2=O)c1
The inhibition of the first is higher: 8.39% for the first, 7.3% for the second.

First: O=C(CN1C(=O)/C(=C/c2ccccc2F)Sc2ccccc21)NCc1cccnc1
Second: Cc1nn(C(C)C(=O)NCCCN(Cc2ccccc2)C(C)C)c(=O)c2c1sc1ccccc12 (stereo unspecified)
The inhibition of the first is higher: 14.8% for the first, -3.36% for the second.

Compared with `O=C(NCc1cccnc1)c1ccc(Cl)c(Cl)c1`, `COCCOc1cc(NC(=O)c2ccccc2)c(Cl)cc1Cl` is higher in inhibition: 3.71% for the first, 15% for the second.

Compared with `COc1ccc(CC(NC(C)=O)C(=O)NC2CCN(c3c4c(nc5ncnn35)CCC4)CC2)cc1` (stereo unspecified), `COc1ccc(-n2ncc3c(N4CCC(C(N)=O)CC4)ncnc32)cc1` is higher in inhibition: -5.34% for the first, 2.74% for the second.

Going from `CC(=O)NC(C)c1ccc(Cl)c(Cl)c1` (stereo unspecified) to `NC(=S)NNC(=O)Nc1ccc(Cl)c(Cl)c1`, the inhibition falls from 7.59% to -11.5%.

Compared with `CCOC(=O)Cc1csc(NS(=O)(=O)Cc2ccccc2)n1`, `O=C(Cc1ccccc1)NNC1CC(=O)N(c2ccc(Br)cc2)C1=O` (stereo unspecified) is higher in inhibition: -4.69% for the first, 0.86% for the second.

Going from `Cc1ccc2cccc(OCC(=O)NCCC3=CCCCC3)c2n1` to `Cc1ccc2cccc(N)c2n1`, the inhibition falls from 37.1% to 1.54%.

Going from `Cc1ccc(C(=O)N/C(=C\c2cccs2)C(=O)N2CCN(C)CC2)cc1C` to `O=C(/C=C/c1cccs1)N1CCN(Cc2ccc3c(c2)OCO3)CC1`, the inhibition rises from 0.74% to 49.9%.

Going from `CN1C(=O)[C@H]2[C@@H](/C=C/c3ccccc3)N3C(=O)CN(Cc4ccccn4)C(=O)[C@@]3(Cc3ccccc3)[C@H]2C1=O` to `COCCN(C(=O)/C=C/c1ccccc1)c1c(N)n(Cc2ccccc2)c(=O)[nH]c1=O`, the inhibition rises from -6.69% to -1.36%.

Compared with `COc1ccc(-c2nc(C3CCCCC3)c3cc(OC)ccc3n2)cc1`, `COc1ccc2nc(C3CCCCC3)nc(C3CCCCC3)c2c1` is lower in inhibition: 8.29% for the first, 0.84% for the second.

Compared with `O=C(NCCC1=CCCCC1)C1CCN(S(=O)(=O)c2ccccc2C(F)(F)F)CC1`, `O=C(CN1CCN(Cc2ccccc2F)C1=O)NCC1CCCO1` (stereo unspecified) is higher in inhibition: -3.46% for the first, 1.03% for the second.

First: Nc1c(-c2ccc(Cl)cc2)cnc2c(-c3ccccc3)cnn12
Second: CC(=O)c1cnc2c(-c3ccc(Cl)cc3)cnn2c1C
The inhibition of the first is higher: -2.52% for the first, -5.22% for the second.

First: c1cncc(-c2ccc3ncnc(NCc4cccs4)c3c2)c1
Second: O=C(NNC1CC(=O)N(c2ccc(Br)cc2)C1=O)c1cccnc1 (stereo unspecified)
The inhibition of the first is lower: 0.82% for the first, 1.55% for the second.

First: CCOC(=O)N1CCN(CCC(=O)Nc2ccc(OC(F)(F)F)cc2)CC1
Second: O=C(O)/C=C/C(=O)N1CCN(Cc2ccc3c(c2)OCO3)CC1
The inhibition of the first is higher: 18.8% for the first, -4.14% for the second.

First: Cc1ccc(CNC(=O)NC2CCCCC2)cc1
Second: CCCCCc1ccc(-c2cn(CC3CCCCC3)nn2)cc1
The inhibition of the first is lower: -3.64% for the first, 5.3% for the second.

First: Cc1ccc(N2C(=O)N(CC(=O)Nc3ccc(C)cc3Cl)C(=O)C2C)cc1 (stereo unspecified)
Second: C=CCC1c2cccc(C(=O)O)c2C(=O)N1c1cccc(C)c1 (stereo unspecified)
The inhibition of the first is lower: -3.9% for the first, 0.68% for the second.

First: Cc1ccc2c(C)ccc(O)c2n1
Second: Cc1cccc(Nc2nc(-c3ccc(O)cc3O)cs2)n1
The inhibition of the first is lower: -1.61% for the first, 6.03% for the second.

Compared with `O=C(c1ccoc1)N1CCCC(N2CCN(c3ccc(F)cc3)CC2)C1` (stereo unspecified), `COc1ccccc1N1CCN(C2CCCN(C(=O)c3cccc(-c4ccco4)c3)C2)CC1` (stereo unspecified) is higher in inhibition: -11.5% for the first, 2.87% for the second.

First: CCOc1ccc(C2OC(=O)Cc3cc(OC)c(OC)cc32)cc1 (stereo unspecified)
Second: COc1ccc(/C=N/Nc2nc(C)cc(-c3ccccc3)n2)c(OC)c1
The inhibition of the first is lower: -2.13% for the first, 7.29% for the second.

First: Cc1cccc(N2CCN(S(=O)(=O)c3cn(C)cn3)CC2)c1C
Second: CC(C)=CC(=O)N1CC[C@@H](N2CCN(c3ccccc3F)CC2)[C@H](O)C1
The inhibition of the first is higher: -3.87% for the first, -5.32% for the second.

Compared with `Nc1cc(Cl)ccc1Oc1ccccc1`, `Nc1cc(Cl)ccc1Oc1ccc(Cl)cc1` is higher in inhibition: -2.47% for the first, 4.14% for the second.

Going from `O=C(CNC(=O)c1cnccn1)Nc1ccc(F)c(F)c1F` to `CN(CC(=O)Nc1ccc(F)c(F)c1F)c1ncnc2sccc12`, the inhibition rises from -5.9% to 1.29%.

First: O=C(O)c1ccc(N/N=C/C2=C(N3CCOCC3)C(=C\c3ccccc3)/CC2)cc1
Second: O=CC1=C(N2CCOCC2)/C(=C\c2ccccc2)CC1
The inhibition of the first is higher: 0.66% for the first, -3.36% for the second.

Compared with `CCOC(=O)C1CCN(c2ncnc3c2cnn3-c2ccc(Cl)cc2)CC1`, `O=C(CCc1c[nH]c2ccccc12)OCC(=O)N1CCN(S(=O)(=O)c2ccccc2)CC1` is higher in inhibition: 5.45% for the first, 43.2% for the second.

Compared with `O=C(c1cnn(Cc2ccccc2)c1)N1CCN(S(=O)(=O)/C=C/c2ccccc2)CC1`, `COc1cccc(/C=N/NC(=O)CNC(=O)/C=C\c2ccccc2)c1O` is lower in inhibition: 6.35% for the first, 0.24% for the second.

Going from `COC(=O)c1c(NC(=O)CN2CCOCC2)sc2c1CCC(C)C2` (stereo unspecified) to `COCC(=O)Nc1sc2c(c1C(=O)OC)CCC(C)C2` (stereo unspecified), the inhibition rises from 3.32% to 9.87%.

Going from `COCC(=O)Nc1cccc(-c2ccc3nncn3n2)c1` to `CCn1cc(C(=O)NC(=S)Nc2ccccc2Br)cn1`, the inhibition falls from 0.62% to -4.11%.

Compared with `NC(=S)NNc1ccnc2cc(Cl)ccc12`, `C=CCn1c(CCCOc2ccc(Cl)cc2Cl)nnc1SCC(=O)Nc1nccs1` is lower in inhibition: 41.1% for the first, -6.64% for the second.

First: CCOc1ccccc1N1CCN(CC(O)COCc2cccs2)CC1 (stereo unspecified)
Second: C=CCn1c(SCC(=O)N(CC)CC)nc(O)cc1=O
The inhibition of the first is higher: 7% for the first, 1.96% for the second.

Going from `O=C(O)CN1C(=O)CSC1=S` to `O=C(O)CCCCCN1C(=O)CSC1=S`, the inhibition falls from 3.79% to -1.88%.
